{"source": "paper PMC5540273", "about": "(PLoS ONE, 2017);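 further: KINOMEscan kinase panel screen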", "data": [{"system": "CHEK2", "details": "concentration: 1 μM, replicates: in singlicate; n = 1", "units": {"%Inh": "%"}, "values": [{"smiles": "Oc1cc(Nc2ccnc3cc(I)ccc23)ccc1F", "note": "[GW552771]", "%Inh": 4}, {"smiles": "CC(C)c1nc(-c2cccc(NS(=O)(=O)c3c(F)cccc3F)c2F)c(-c2ccnc(Nc3ccc(N4CCOCC4)nc3)n2)s1", "note": "[GSK2008607]", "%Inh": 60}, {"smiles": "CCn1c(-c2nonc2N)nc2c(C#CC(C)(C)O)nc(OC[C@H](N)c3ccccc3)cc21", "note": "[GSK943949]", "%Inh": 0}, {"smiles": "CC(C)(C)c1ccc2nccc(Nc3cccc(O)c3)c2c1", "note": "[GW856795]", "%Inh": 0}]}, {"system": "CIT", "details": "concentration: 1 μM, replicates: in singlicate; n = 1", "units": {"%Inh": "%"}, "values": [{"smiles": "CN1CCN(CCCNc2nccc(-c3c(-c4ccc(F)cc4)nn4cc(C(F)(F)F)ccc34)n2)CC1", "note": "[GW621581]", "%Inh": 71}, {"smiles": "C[C@@H]1CC[C@@H](C(=O)Nc2ccccc2)CN1c1cc(-c2ccc3c(N)n[nH]c3c2)nc(N)n1", "note": "[GSK2286062]", "%Inh": 8}, {"smiles": "Cl.Cl.NCC(NCc1ccc(-c2ccnc3[nH]ccc23)s1)c1ccccc1", "note": "(stereo not drawn) [GSK1321565]", "%Inh": 93}, {"smiles": "Nc1n[nH]c2cnc(-c3ccccc3)cc12", "note": "[SB-642124]", "%Inh": 19}, {"smiles": "COc1cccc(NC(=O)NC2CCN(c3ccnc(Nc4cc(OC)c(OC)c(OC)c4)n3)C2)c1", "note": "(stereo not drawn) [GSK1379763]", "%Inh": 23}, {"smiles": "COc1cccc(C(=O)Nc2cccc(Oc3ccc4nc(NC(=O)C5CC5)cn4n3)c2)c1", "%Inh": 96.5}, {"smiles": "c1ccc(-c2n[nH]cc2Nc2ccnc3ccccc23)nc1", "note": "[GW694077]", "%Inh": 61}, {"smiles": "O=C(Nc1cccc(-c2nn3ccccc3c2-c2ccnc(Nc3cccc(C(F)(F)F)c3)n2)c1)c1c(F)cccc1F", "note": "[GSK292658]", "%Inh": 44}, {"smiles": "CSc1cccc2c(-c3ccncn3)c(-c3ccc(F)cc3)nn12", "note": "[GW514786]", "%Inh": 79}, {"smiles": "COc1ccc(CNC(=O)NC2CCN(c3ccnc(Nc4ccc(F)cc4)n3)CC2)cc1", "note": "[GSK1379788]", "%Inh": 28}, {"smiles": "COCCOCCOc1cc2ncc3c4ccc(C#N)cc4[nH]c3c2cc1OC", "%Inh": 98.2}, {"smiles": "FC(F)(F)c1ccc(/C=C/c2cncnc2Nc2ccc3[nH]c(Cc4ccccc4)nc3c2)cc1", "note": "[GW709199]", "%Inh": 55}, {"smiles": "COc1cc(Nc2nccc(N3CCC(NC(=O)Nc4cccc(C(C)=O)c4)C3)n2)cc(OC)c1OC", "note": "(stereo not drawn) [GSK1379753]", "%Inh": 11}, {"smiles": "O=C(O)C(F)(F)F.O=C(O)C(F)(F)F.O=c1[nH]ccc2nc(N[C@@H]3CCCNC3)nc(Nc3ccc(S(=O)(=O)N4CCOCC4)cc3)c12", "note": "[GSK2177277]", "%Inh": 76}, {"smiles": "Cc1ccc(C(=O)N2CC[C@@H](O)C2)cc1-n1c(C)cc(OCc2ccc(F)cc2F)c(Br)c1=O", "%Inh": 6}, {"smiles": "Cl.c1ccc(-c2ccc3c(Nc4ccc5[nH]ccc5c4)ccnc3c2)nc1", "note": "[GW440138]", "%Inh": 0}, {"smiles": "CCCCc1nn2ncccc2c1-c1ccnc(Nc2ccc(N3CCN(C)CC3)cc2)n1", "note": "[GW684941]", "%Inh": 30}, {"smiles": "COc1ccc(Nc2nccc(NCCNC(=O)c3cc4ccccc4s3)n2)cc1", "note": "[GSK1379896]", "%Inh": 5}, {"smiles": "COc1ccc(Nc2nccc(N3CCC(NC(=O)Nc4cccc(OC)c4)C3)n2)cc1", "note": "(stereo not drawn) [GSK1379742]", "%Inh": 14}, {"smiles": "O=C(Nc1ccccc1F)NC1CCN(c2ccnc(Nc3ccc(F)cc3)n2)CC1", "note": "[GSK1379800]", "%Inh": 0}, {"smiles": "Cn1cc(-c2ccc3c(c2)CCN3C(=O)Cc2cccc(F)c2)c2c(N)ncnc21", "note": "[GSK2603358]", "%Inh": 20}, {"smiles": "CCc1ccc(-c2ccc3c(c2)-c2c(cnn2C)S(=O)(=O)N3C)cc1", "%Inh": 8}, {"smiles": "COc1cc(Nc2nccc(-c3c(-c4cccc(NC(=O)c5c(F)cccc5F)c4)nn4ccccc34)n2)cc(OC)c1OC", "note": "[GSK323521]", "%Inh": 20}, {"smiles": "O=C(Nc1cccc(Oc2ccc3nc(NC(=O)C4CC4)cn3n2)c1)c1ccccc1C(F)(F)F", "%Inh": 63}, {"smiles": "O=c1[nH]cc(-c2ccc(N3CCOCC3)cc2)c2sc(-c3cn[nH]c3)cc12", "note": "[GSK2276055]", "%Inh": 92.1}, {"smiles": "Cc1cccc(Nc2nc(N[C@H]3CCNC3)ncc2C(N)=O)c1.Cl", "note": "[GSK2197149]", "%Inh": 76}, {"smiles": "Nc1ncc(-c2cccnc2)c2scc(-c3ccc4c(c3)CCN4C(=O)Cc3ccccc3)c12", "note": "[GSK683281]", "%Inh": 49}, {"smiles": "Cl.Cl.NCC(C(=O)Nc1cc(Br)c(-c2ccnc3[nH]ccc23)s1)c1ccccc1", "note": "(stereo not drawn) [GSK1269851]", "%Inh": 99}, {"smiles": "Fc1ccc(-c2ncn(C3CCNCC3)c2-c2ccnc(Oc3ccc(-c4ccccc4)cc3)n2)cc1", "note": "[SB-245391]", "%Inh": 98.9}]}]}
